In PubChem BioAssay (EPA / NIEHS):
Inconclusive results are not listed. Calls of active or inactive are those of the source. Rule for the calls, unless noted: active = hit-call score of the fitted dose curve at least 0.9, where 1 is the maximum; inactive = score below 0.9.

Legend:
[1] = CCTE_Mundy_HCI_Cortical_NOG_NeuriteCount: CCTE's Neurite Outgrowth Assay in rat cortical cells for Neurite Count, Mundy Lab (AID 2284212);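 note: cells fixed about two days after chemical exposure began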
Summary of the method: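 Rat cortical primary cells; compound added 2 h post-plating, 1/10 dilution of working solution. Anti-betaIII-tubulin/AF488 ICC; ArrayScan neurite count vs DMSO.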

[2] = CCTE_Mundy_HCI_Cortical_NOG_NeuriteLength: CCTE's Neurite Outgrowth Assay in rat cortical cells for Neurite Length, Mundy Lab (AID 2284213);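 note: neurites imaged about 48 to 50 h after chemical exposure began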
Summary of the method: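 First, rat primary cortical cells were plated and, 2 h later, given test chemical as a 1/10 dilution. Finally, βIII-tubulin immunostaining enabled automated imaging of neurite length.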

[3] = CCTE_Mundy_HCI_Cortical_Synap_Neur_Matur_NeuriteLength: CCTE's Synaptogenesis and Neurite Maturation Assay in rat cortical cells for Neurite Length, Mundy Lab (AID 2284214)
Summary of the method: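 DMSO-normalised neurite length, from high-content imaging of anti-MAP2-stained rat cortical cells fixed at DIV 12. Glia were suppressed with AraC (DIV 5) before chemical exposure from DIV 7.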

[4] = CCTE_Mundy_HCI_Cortical_Synap_Neur_Matur_SynapseCount: CCTE's Synaptogenesis and Neurite Maturation Assay in rat cortical cells for Synapse Count, Mundy Lab (AID 2284218)
Summary of the method: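 Endpoint: synapses/neuron by HCI (synaptophysin puncta on MAP2-labelled neurites, Hoechst nuclei). Rat primary cortical cells, AraC DIV 5, dosed DIV 7, fixed DIV 12; DMSO negative control.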

[5] = CCTE_Mundy_HCI_Cortical_Synap_Neur_Matur_NeuriteCount: CCTE's Synaptogenesis and Neurite Maturation Assay in rat cortical cells for Neurite Count, Mundy Lab (AID 2284222);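 note: exposure from day 7 to day 12 in vitro with readout at day 12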
Summary of the method: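 Rat primary cortical cells; AraC added at DIV 5, chemicals dosed with media change at DIV 7 through DIV 12. MAP2/synaptophysin/Hoechst immunostaining, high-content imaging of neurite number; fitted relative to DMSO.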

[6] = CCTE_Mundy_HCI_Cortical_Synap_Neur_Matur_CellBodySpotCount: CCTE's Synaptogenesis and Neurite Maturation Assay in rat cortical cells for Cell Body Spot Count, Mundy Lab (AID 2284223)
Summary of the method: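 High-content imaging counts synaptophysin puncta on neuronal cell bodies per neuron after MAP2/synaptophysin immunostaining. Rat primary cortical cells, glia arrested with AraC at DIV 5, were exposed DIV 7–12; signal decrease measured against DMSO.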

[7] = CCTE_Mundy_HCI_hNP1_Pro_ResponderAvgInten: CCTE's Proliferation Assay in human neuroprogenitor cells, Mundy Lab (AID 2284224; active = hit-call score of the fitted dose curve at least 0.9, where 1 is the maximum;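 note: human neural progenitor cells hNP1 derived from WA09 embryonic stem cells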)
Summary of the method: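 Proliferation read as average intensity of BrdU-positive cells, imaged at 26.25 h post-dosing: chemical exposure started after 40–44 h culture, BrdU during final 4 h, paraformaldehyde fixation. Positive-direction fit relative to DMSO.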

[8] = UKN2_HCS_IMR90_cell_viability: Viability Assessment in the University of Konstanz (UKN) Leist Lab Neural Crest Cell Migration Assay in human induced IMR90 Pluripotent Stem Cells (UKN2) (AID 2284233);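 note: cells exposed to compound for 24 h after a 24 h migration phase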
Summary of the method: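 Viability read as calcein-AM fluorescence by high-content imaging, Hoechst co-stain, 30 min. Human iPSC (IMR90) neural crest cells had migrated 24 h into stopper-defined gaps before 24 h chemical exposure. Fitted bidirectionally relative to DMSO.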

[9] = CCTE_Mundy_HCI_Cortical_NOG_NeuronCount: CCTE's Neurite Outgrowth Assay in rat cortical cells for Neuron Count, Mundy Lab (AID 2284236; active = hit-call score of the fitted dose curve at least 0.9, where 1 is the maximum;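 note: neurons counted by imaging betaIII-tubulin and Hoechst stained cortical cells; cells exposed to compound for about 48 hours before fixation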)
Summary of the method: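 Read-out: neuron number by high-content imaging of betaIII-tubulin (Alexa Fluor-488) and Hoechst-labelled rat primary cortical cells.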

[10] = CCTE_Mundy_HCI_Cortical_NOG_BPCount: CCTE's Neurite Outgrowth Assay in rat cortical cells for Branch Point Count, Mundy Lab (AID 2284237);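 note: branch points counted about two days after chemical exposure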
Summary of the method: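 Measured 50.33 h after dosing, this morphology endpoint uses rat primary cortical cultures labelled for betaIII-tubulin. Branch points are quantified by high-content imaging, with DMSO as negative control and baseline.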

[11] = CCTE_Mundy_HCI_hNP1_Casp3_7: CCTE's Caspase-Glo 3/7 Assay in human neuroprogenitor cells for Apoptosis, Mundy Lab (AID 2284240)
Summary of the method: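 Luminescent caspase-3/7 readout, 26.5 h post-dose, in human neural progenitor cells from WA09 embryonic stem cells. Cells grew 40–44 h at 37 °C, 5% CO2 before chemical addition. Activity analysed as signal increase over DMSO baseline.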

[12] = IUF_NPC2a_radial_glia_migration_120hr: Leibniz Research Institute for Environmental Medicine (IUF) 120-hour Neural Progenitor Cell Migration Assay for Radial Glia Migration (NPC2a) (AID 2284298)
Summary of the method: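 Migration distance in um, sphere core edge to migration-area edge, derived by nuclei-density algorithm from Hoechst images after 120 h compound exposure. Primary hNPC spheres differentiated on poly-D-lysine/laminin in N2 medium, 37C; medium half-replaced day 3.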

[13] = IUF_NPC2a_radial_glia_migration_72hr: Leibniz Research Institute for Environmental Medicine (IUF) 72-hour Neural Progenitor Cell Migration Assay for Radial Glia Migration (NPC2a) (AID 2284299)
Summary of the method: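 Spheres of human primary neural progenitors migrate on poly-D-lysine/laminin under compound exposure at 37C, 5% CO2. The 72 h radial glia migration distance comes from brightfield images, measured manually.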

[14] = IUF_NPC3_neuronal_differentiation_120hr: Leibniz Research Institute for Environmental Medicine (IUF) 120-hour Neuronal Differentiation Assay (NPC3) (AID 2284301)
Summary of the method: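 hNPC spheres, PDL/laminin, DMEM/F12 3:1 + 1% N2, 37C, 5% CO2; 7 concentrations + solvent control, 5 d exposure, half-change day 3. Fix 120 h; TUBB3/Hoechst ICC, CNN neuron calling; % neurons vs nuclei, DMSO-normalized.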

[15] = IUF_NPC4_neurite_length_120hr: Leibniz Research Institute for Environmental Medicine (IUF) 120-hour Neuronal Morphology Assay for Neurite Length (NPC4) (AID 2284302)
Summary of the method: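 hNPC spheres (0.3 mm, fetal brain GW 16-19) on PDL/laminin, DMEM:F12 3:1 + 1% N2, 37C 5% CO2; 7 concs + solvent control, day 0-5, half medium change d3; fix 120 h, TUBB3 ICC, mean neurite length um vs DMSO.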

[16] = IUF_NPC5_oligodendrocyte_differentiation_120hr: Leibniz Research Institute for Environmental Medicine (IUF) 120-hour Oligodendrocyte Differentiation Assay (NPC5) (AID 2284304; active = hit-call score of the fitted dose curve at least 0.9, where 1 is the maximum;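 note: primary human fetal neural progenitor spheres plated to migrate and differentiate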)
Summary of the method: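 Oligodendrocyte differentiation scored as O4-positive cells, found by CNN image analysis, as percent of Hoechst-stained nuclei in the migration area. Scoring followed 5 days of exposure of plated hNPC neurospheres differentiating in DMEM/F12 N2 medium at 37C, with compound refreshed at day 3.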

[17] = IUF_NPC4_neurite_area_120hr: Leibniz Research Institute for Environmental Medicine (IUF) 120-hour Neuronal Morphology Assay for Neurite Area (NPC4) (AID 2284305; active = hit-call score of the fitted dose curve at least 0.9, where 1 is the maximum)
Summary of the method: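 hNPC spheres on PDL/laminin, N2 medium, 37C/5% CO2; dosed day 0, half-medium refresh day 3; fixed 120 h; TUBB3/Hoechst ICC, high-content imaging; neurite area = mean pixels per neuron (nuclei excluded); DMSO baseline, max 0.1%.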

[18] = IUF_NPC2-5_cytotoxicity_120hr: Cytotoxicity Assessment at 120 hours in the Leibniz Research Institute for Environmental Medicine (IUF) Neural Progenitor Cell Migration and Differentiation Assay (NPC2-5) (AID 2284307; active = hit-call score of the fitted dose curve at least 0.9, where 1 is the maximum)
Summary of the method: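 Membrane-integrity loss measured as LDH activity in medium supernatant via resazurin-to-resorufin fluorescence after 120 h exposure. hNPC spheres from GW 16-19 fetal cortex differentiated on poly-D-lysine/laminin, 37C, medium half-refreshed day 3; seven concentrations, DMSO max 0.1%.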

[19] = IUF_NPC2-5_cell_number_120hr: Cell Number Assessment at 120 hours in the Leibniz Research Institute for Environmental Medicine (IUF) Neural Progenitor Cell Migration and Differentiation Assay (NPC2-5) (AID 2284308);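 note: count of Hoechst-stained nuclei in migration zone around plated human neural progenitor spheres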
Summary of the method: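 Counting of all Hoechst-stained nuclei in the migration area at 120 h, versus DMSO control. Primary hNPC spheres differentiated on poly-D-lysine/laminin in N2 medium at 37C, dosed from day 0 (7 concentrations, DMSO ≤0.1%), half-refed day 3.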

[20] = IUF_NPC2-5_viability_120hr: Viability Assessment at 120 hours in the Leibniz Research Institute for Environmental Medicine (IUF) Neural Progenitor Cell Migration and Differentiation Assay (NPC2-5) (AID 2284312)
Summary of the method: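 Human fetal neural progenitor spheres (0.3 mm) plated on poly-D-lysine/laminin in N2 differentiation medium, exposed 120 h with half-medium refresh at day 3. Viability by alamar blue resazurin fluorescence; 7 concentrations, DMSO max 0.1%.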

[21] = IUF_NPC1_cytotoxicity_72hr: Cytotoxicity Assessment at 72 hours in the Leibniz Research Institute for Environmental Medicine (IUF) Neural Progenitor Cell Proliferation Assay (NPC1) (AID 2284332; active = hit-call score of the fitted dose curve at least 0.9, where 1 is the maximum;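 note: rising LDH signal means more cytotoxicity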)
Summary of the method: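 Readout is fluorescence from LDH-dependent resazurin conversion, sampled from culture medium after compound contact lasting 72 h. Each well holds one 0.25-0.35 mm human progenitor sphere kept at 37C, 5% CO2 with EGF and FGF.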

[22] = CCTE_Mundy_HCI_iCellGluta_NOG_NeuronCount: CCTE's Neurite Outgrowth Assay in iCellGluta cells for Neuron Count, Mundy Lab (AID 2284340; active = hit-call score of the fitted dose curve at least 0.9, where 1 is the maximum;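 note: cells fixed about 48 h after compound addition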)
Summary of the method: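 Neuron count read by automated high-content imaging of Hoechst 33342 and betaIII-tubulin/Alexa Fluor-488 labelling in human iPSC glutamatergic neurons. Activity fitted relative to DMSO.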

[23] = CCTE_Mundy_HCI_iCellGluta_NOG_NeuriteCount: CCTE's Neurite Outgrowth Assay in iCellGluta cells for Neurite Count, Mundy Lab (AID 2284342; active = hit-call score of the fitted dose curve at least 0.9, where 1 is the maximum;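 note: chemical exposure about 48 hours starting 2 hours after plating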)

Measured: AC50

CCOP(=O)(OCC)SCSCC
active: [1] 78.6 µM | [2] 78.3 µM | [9] 89 µM | [10] 84.1 µM | [23] 49.8 µM
inactive: all other assays above
